Measured values from ChEMBL document CHEMBL4513216, “Probing the Open Global Health Chemical Diversity Library for Multistage-Active Starting Points for Next-Generation Antimalarials” (ACS Infect Dis, 2020).
Among all 69,000 compounds or so, about 8,600 (12%) showed an effect of 50% or more. The list comes from a sample in which strong results are over-represented; it also holds similar structures and randomly drawn compounds.

What follows are compounds tested on Plasmodium berghei (assay: Screen against P. berghei liver stage (PbLuc), transformed with Luciferase, at 10uM). Conditions: tested at 10 uM.
Format: functional, HepG2

Row | SMILES | INHIBITION [%]
1 | CC(c1nc(C2CC2)no1)N1CCc2c(ncn2C2CC2)C1 (configuration not stated) | 17
2 | COc1ccc(CNCC2CNc3cc(C)nn3C2)cn1 (configuration not stated) | -6.185
3 | C[C@@H](O)CNC(=O)CCc1nc2cccnc2[nH]1 | -2.13
4 | O=C(Cn1nc(C(F)(F)F)c(Cl)c1C1CC1)NN1CCOCC1 | -3.11
5 | CC(C)(CN)NS(=O)(=O)c1c(F)cccc1F | -4.62
6 | O=C(c1ccc(F)cc1)N1C[C@@H]2OCCN(c3ncccn3)[C@@H]2C1 | 10
7 | O=C1OCCCN1Cc1nc(-c2ccc(N3CCCCC3)cc2)no1 | 55.5
8 | Cc1nc(-c2cn(CCN)nn2)n(-c2ccc(C(F)(F)F)cc2)n1 | 76.8
9 | CC1CN(Cc2ccccn2)CCN1c1ccc2nncn2n1 (configuration not stated) | 31.9
10 | Cn1ccnc1CN1CCCN(C(=O)CC(C2CC2)C2CC2)CC1 | 50.3
11 | Cc1c(C(=O)NC2CCCC2)nnn1-c1ccccc1 | -133
12 | Cc1ccc(NC2CCN(C(=O)COC3CCCC3)CC2)nn1 | -28.4
13 | CC(C)C(C(=O)N1CCN(c2nccs2)CC1)n1cncn1 (configuration not stated) | 5.03
14 | CN(Cc1noc(C(C)(C)C)n1)Cc1ccccc1N1CCCC1 | -2.92
15 | O=C(Cc1ccc2c(c1)OCC2)Nc1nc(C(F)(F)F)n[nH]1 | 28.6
16 | CCS(=O)(=O)N1CCc2ccc(NC(=O)Nc3ccc(F)cc3F)cc21 | 72.6
17 | Cc1ccc(C(=O)N2CCCCC2c2[nH]ncc2S(C)(=O)=O)cn1 (configuration not stated) | 24.8
18 | CNC(=O)[C@@H](c1ccccc1OC)N1CCC[C@H]1C(=O)NC1CC1 | 35.4
19 | CS(=O)(=O)CCC(=O)N1C[C@H]2CC[C@@H](C1)N(Cc1ccccn1)C2=O | 5.38

Row | SMILES | INHIBITION [%]
20 | CCc1nnc2n1CCN(C(=O)c1cnc(C3CC3)s1)C2 | 13.9
21 | Cc1cc(C(=O)N2CCc3nc(C4CCCCN4)ncc3C2)cs1 (configuration not stated) | -17.7
22 | Cc1nn(C)cc1CN(C)C(=O)c1ccccn1 | 8.7
23 | COC1COC2(CCN(Cc3cccc(C#N)c3)CC2)C1 (configuration not stated) | -23.8
24 | CCNC(=O)[C@@H]1C[C@@H](N)CN1Cc1ccc(-c2ccccc2C#N)o1 | 23.9
25 | CN(C(=O)NCCN1CCOCC1)C1CCN(c2ccccc2)C1=O (configuration not stated) | 13.375
26 | COC(=O)c1cc2c(=O)n(C3CCCC3)ccc2nc1C | 46.1
27 | CC(c1ccccc1)N(C)C(=O)CN1CCCc2cccc(F)c21 (configuration not stated) | 51.1
28 | CCOC(=O)N(C)CC(=O)NCCc1coc(-c2ccc(C)cc2)n1 | 11.4
29 | COc1ccc(N2CCN(CC(O)c3cc(C)ccc3C)CC2)cc1 (configuration not stated) | 69.8
30 | Cn1nc(C2CCCN2)c2c(C(=O)NCC(F)(F)F)cc(C3CC3)nc21 (configuration not stated) | 28.4
31 | CN1CCOC(CNC(=O)CCCOc2ccccc2F)C1 (configuration not stated) | 52
32 | COCCN1C(=O)[C@@H]2CC[C@H]1CN(S(=O)(=O)c1cccc(Cl)c1)C2 | 32.2
33 | Cc1nnc(N2C[C@H](OCc3ccncc3)[C@H]3OCCC[C@H]32)s1 | 19.5
34 | COC(=O)C(C)(C)NC(=O)C1CC(=O)N(C2CCCC2)C1 (configuration not stated) | 20.1
35 | CN(Cc1ccsc1)C(=O)c1cc2c([nH]c1=O)CCC2 | -9.6
36 | CC(C)CCC(=O)N1CCCC1c1nnc2n1CCCCC2 (configuration not stated) | 26.9
37 | Cc1cc(C)n(CC2CN(CCOc3ccccc3F)CCO2)n1 (configuration not stated) | 9.14
38 | Cc1ncoc1C(=O)N1CC[C@@]2(C[C@H](NS(C)(=O)=O)CCO2)C1 | 35.7

Row | SMILES | INHIBITION [%]
39 | CCS(=O)(=O)N1C[C@@H]2COC[C@@H](Cc3nc(C)no3)[C@@H]2C1 | 12.1
40 | Nc1cc(C(=O)N2CCC3(CC2)Nc2ccccc2NC3=O)ccn1 | -31.5
41 | CCN(C(=O)Cn1cc(Cl)cn1)c1ccccc1 | 4.81
42 | Cn1cc(CNCC2(N3CCCCC3)Cc3ccccc3C2)cn1 | 78.1
43 | CN(C)CCN1CC(C(=O)N(C)Cc2cc3cc(F)ccc3[nH]2)CC1=O (configuration not stated) | 52.2
44 | O=C(NCCCN1CCOCC1)c1ccn(COc2ccccc2)n1 | -8.07
45 | Cc1cccc(CN2CCCC(O)(CNCCc3c[nH]cn3)C2=O)c1 (configuration not stated) | 48.1
46 | CNS(=O)(=O)c1ccc(CNC(=O)N(C)C(C)COC)cc1 (configuration not stated) | 44.9
47 | O=C(c1cc[nH]n1)N1CCCC1c1cnccn1 (configuration not stated) | 31.6
48 | COC(=O)c1cc(OCC2CCC2)cc(C(=O)NCC(C)(C)O)c1 | 40.2
49 | O=C(NCCC1CN(C2CCCC2)CCO1)c1c[nH]c(=O)[nH]c1=O (configuration not stated) | 8.08
50 | Cc1cc2ccncc2n1CC1(O)CCN(C(=O)c2cccnc2)CC1 | 9.98
51 | CC(CCN1CCCC1=O)NCc1cnc(C2CCC2)s1 (configuration not stated) | 54.4
52 | N#Cc1ccc(OCCCN2CCOC(Cn3cncn3)C2)cc1 (configuration not stated) | 36.1
53 | CN(C)C(=O)CN1CCC2(CCN(CC3CC3)CC2)C1=O | 28.4
54 | COCCn1nc(C(=O)N(C)Cc2ccc3ccccc3c2)ccc1=O | 43.4
55 | Cc1nc(CN2C(=O)CC[C@@H]3[C@H]2CCN3C(=O)C2CCCO2)cs1 (some centres not stated) | 15.4
56 | FC(F)(F)COCCN1CCc2cncnc2C1 | 64
57 | COc1ccc(C(C)N(C)Cc2c(C3CC3)[nH]c3ncccc23)cc1 (configuration not stated) | 44.8
